Source: PubChem (National Center for Advancing Translational Sciences (NCATS))
Sampled rows, rich in hits. Any-hit rate of the full collection: about 11%.
FLuc inh: Photinus pyralis luciferase inhibition; P08659; purified P. pyralis luciferase, luminescence, biochemical; Potency, µM (highest dose often 115 µM), hits mostly inhibitors; hit rate 2.5% among 76,000; AID 1347043; active = well fitted curve in the direction sought with a large enough effect; inconclusive = small, poorly fitted or top-dose-only effect, or another doubt; inactive = no such curve, though single readings can be large; an effect the other way counts as inactive or inconclusive; note: % is set by controls: 0 for no effect and ±100 for the full control effect; nearly all actives have a fitted effect of over 65% in size
Target sequence (P08659 whole entry, looked up): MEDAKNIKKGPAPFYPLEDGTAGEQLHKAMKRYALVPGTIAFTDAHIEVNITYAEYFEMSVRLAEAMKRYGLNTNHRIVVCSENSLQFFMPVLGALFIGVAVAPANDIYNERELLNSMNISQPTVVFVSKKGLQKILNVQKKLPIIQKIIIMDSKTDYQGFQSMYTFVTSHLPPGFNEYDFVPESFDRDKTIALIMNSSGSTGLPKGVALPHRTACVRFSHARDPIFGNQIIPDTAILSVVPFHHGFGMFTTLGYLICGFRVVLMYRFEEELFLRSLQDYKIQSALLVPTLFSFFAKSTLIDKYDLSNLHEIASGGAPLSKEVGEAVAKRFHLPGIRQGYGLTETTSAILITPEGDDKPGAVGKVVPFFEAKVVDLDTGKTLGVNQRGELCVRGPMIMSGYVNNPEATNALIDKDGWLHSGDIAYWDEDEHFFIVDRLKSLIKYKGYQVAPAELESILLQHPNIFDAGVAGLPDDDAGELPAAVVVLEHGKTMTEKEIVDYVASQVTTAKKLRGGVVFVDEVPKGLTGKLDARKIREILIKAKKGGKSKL
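Luminescence read by CCD imager after adding enzyme (10nM final) to wells holding compound, titrated in qHTS. Substrates 10uM each D-luciferin and ATP; buffer 50mM Tris acetate pH 7.5, 10mM Mg acetate, Tween-20, BSA.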
3T3 cytotox: cytotoxic compounds in NIH 3T3 cells | Potency, µM (top dose mostly 96.7 µM), for inactives: at the highest dose activity change, negative = cytotoxicity, actives largely listed as inhibitors | NIH 3T3 viability, CellTiter-Glo ATP luminescence, 48-72 h | AID 1345082 | hit rate 4.3% among 94,000; active = well fitted curve in the direction sought with a large enough effect; inconclusive = small, poorly fitted or top-dose-only effect, or another doubt; inactive = no such curve, though single readings can be large; an effect the other way counts as inactive or inconclusive; note: % is set by controls: 0 for no effect and ±100 for the full control effect; nearly all actives have a fitted effect of over 55% in size
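Cytotoxicity is measured as loss of cellular ATP: NIH 3T3 cells (400/well) are exposed to compound for 48 or 72 hr at 37 °C, then CellTiter-Glo luminescence is imaged after 10 min at room temperature.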
HEK cytotox: HEK 293 cell cytotoxicity; hit rate 6.6% among 94,000; AID 1345083; HEK 293 viability, ATP luminescence (CellTiter-Glo), 48-72 h; Potency, µM (series often up to 115 µM), without a hit: at the highest dose activity change, negative = cytotoxicity, most hits filed as inhibitors; active = well fitted curve in the direction sought with a large enough effect; inconclusive = small, poorly fitted or top-dose-only effect, or another doubt; inactive = no such curve, though single readings can be large; an effect the other way counts as inactive or inconclusive; note: % is set by controls: 0 for no effect and ±100 for the full control effect; nearly all actives have a fitted effect of over 60% in size
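Luminescence from cellular ATP, measured with CellTiter-Glo, indicates HEK 293 viability. Cells plated at 250 cells/well are treated with compound for 48 or 72 hr at 37 degree Celsius before reagent addition.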
NPR1 antag: blocks ANP-stimulated signaling of human Npr1 receptor | P16066 | HEK293 hNpr1 GloSensor cGMP, ANP-stimulated luminescence | Potency, µM (titrated, usually from 46.3 µM), without a hit: at the highest dose activity change, negative = inhibition, actives largely listed as inhibitors | hit rate 1.6% among 76,000 | AID 1347048; note: % is set by controls: 0 for no effect and ±100 for the full control effect; nearly all actives have a fitted effect of over 60% in size
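HEK293 cells stably expressing human Npr1 and cGMP GloSensor pGS-40F, loaded 2 h with 2% GloSensor reagent, given compound 30 min at room temperature. Luminescence read before and 20 min after 0.1 nM hNppA.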
NPR1 antag cnf: confirmation of human Npr1 natriuretic peptide receptor antagonists; AID 1347044; shares compounds with NPR1 antag; hit rate 76% among 1,400; HEK293 hNpr1 cGMP GloSensor luminescence, ANP-stimulated; Potency, µM (titrated, usually from 57.6 µM), without a hit: at the top dose activity change, negative = inhibition, usual class: inhibitors; note: nearly all actives have a fitted effect of over 70% in size
NPR2 antag: antagonizes human Npr2, subtype selectivity check. hit rate 67% among 1,400. HEK293 hNpr2 GloSensor cGMP luminescence, CNP-stimulated. Potency, µM (doses to about 57.6 µM), for inactives: top-dose activity change, negative = inhibition, hits mostly inhibitors. shares compounds with NPR1 antag; note: nearly all actives have a fitted effect of over 70% in size
FLuc inh counter: FLuc enzyme inhibition, Npr1 counter-screen; shares compounds with NPR1 antag; Potency, µM (top dose mostly 57.6 µM), without a hit: at the top dose activity change, negative = inhibition, usual class: inhibitors; purified FLuc enzyme, luminescence, Km substrate; AID 1347047; hit rate 0.7% among 1,400; active = well fitted curve in the direction sought with a large enough effect; inconclusive = small, poorly fitted or top-dose-only effect, or another doubt; inactive = no such curve, though single readings can be large; an effect the other way counts as inactive or inconclusive; note: 0% is about no effect
GloSensor ctrl: reduces cGMP signal in GloSensor control cells; shares compounds with NPR1 antag; HEK293 GloSensor cGMP, SNP-stimulated, luminescence; Potency, µM (titrated, usually from 57.6 µM), without a hit: at the highest dose activity change, negative = inhibition, actives largely listed as inhibitors; hit rate 69% among 1,400; note: % is set by controls: 0 for no effect and ±100 for the full control effect; nearly all actives have a fitted effect of over 70% in size
The depositor's hits bear a star; i = inactive; ? = inconclusive; · = not tested or not shown; [ ] = another dose, or the depositor's remark. Unless noted, calls come from the whole dose curve. Potency is the fitted concentration of half-maximal effect.

SMILES	FLuc inh	3T3 cytotox	HEK cytotox	NPR1 antag	NPR1 antag cnf	NPR2 antag	FLuc inh counter	GloSensor ctrl
CCC1=C(C(=O)OC)C(c2ccccc2F)N2C(CC(=O)NC3CC3)=CSC2=N1 (stereo not given)	i	0%	-6%	-25%	·	·	·	·
Cc1cc(C(=O)N2CCC(F)(c3nc(-c4ccncc4)no3)CC2)n(C)n1	i	-26%	?	11µM*	27µM*	31µM*	2%	27µM*
COc1cc(OC)c(NC(=O)Cn2c(N(C)Cc3ccccc3)nc(C)cc2=O)cc1Cl	i	?	22µM*	10µM*	22µM*	22µM*	-2%	19µM*
Cc1cccc(CNC(=O)c2csc(N3CCN(c4ccccc4)CC3)n2)c1	i	?	40µM*	13µM*	24µM*	24µM*	-1%	22µM*
O=C(CCCc1ccccc1)N1CCC2(CC1)CC(CO)N(C(=O)c1ccccc1)C2 (stereo not given)	·	-30%	?	·	·	·	·	·
O=C1NCCCN1C1CCN([S+](=O)([O-])c2cccc(C(F)(F)F)c2)CC1	i	-12%	-13%	-9%	·	·	·	·
COc1ccc(NC(=O)Cn2c(N(C)Cc3ccccc3)nc(C)cc2=O)cc1Cl	i	?	?	11µM*	11µM*	11µM*	-2%	9.7µM*
O=C(NC1CCOCC1)c1ccc2c(c1)OCCN(c1cccc(OC(F)(F)F)c1)C2	i	?	32µM*	?	40µM*	?	4%[86.2 µM]	44µM*
COc1ccccc1N1CCN([C@H]2[C@@H]3OC[C@@H](O3)[C@@H](N(CC3CC3)CC3CC3)[C@@H]2O)CC1	i	-25%	-19%	1%	·	·	·	·
COc1ccc(-n2c(=O)c(C(=O)Nc3cccc(Cl)c3)nc3cccnc32)cc1	·	-22%	?	·	·	·	·	·
CCC(=O)N1CCC(N2C(=O)[C@H](OCCOC)[C@@H]2c2ccncc2)CC1	·	-8%	-1%	·	·	·	·	·
Cc1ccc(-n2ncc3c2CCCC3NC(=O)c2cc(C(C)C)no2)cc1C (stereo not given)	i	?	?	14µM*	17µM*	17µM*	-7%	12µM*
OCc1ccc(-c2cc3c(ccn3Cc3cccnc3)c(C3=CCOCC3)n2)cc1	i	?	?	3%[70.6 µM]	·	·	·	·
Cc1nn2c(c1-c1ccccc1Oc1ccccc1)N(C(=O)Cc1cccc(F)c1)CCC2	i	40µM*	?	?	?	?	1%	-23%
CC1(c2noc(C3CC3)n2)CCN(C(=O)CCc2nc3ccc(Cl)cc3[nH]2)CC1	i	-23%	?	-20%	·	·	·	·
COc1ccc(NC(=O)Cn2c(-c3ccc(Cl)cc3)nc(C)c(CCO)c2=O)cc1OC	i	-14%	i	-4%	·	·	·	·
CN1Cc2cccn2CC1CNC(=O)NC1CCCCC1 (stereo not given)	i	-17%	2%	1%	·	·	·	·
COc1cccc(CNC(=O)c2cn3cc(-c4cccnc4)sc3n2)c1	·	?	-31%	·	·	·	·	·
Cc1cccc(NC(=O)NCC2Cn3cccc3CN2C)c1 (stereo not given)	i	?	-15%	-11%	·	·	·	·
COCCC1(CO)CCCN(c2ncc(F)c(N3CCCC3)n2)C1 (stereo not given)	?	?	?	0%	·	·	·	·
Cc1ccc(F)c(C(CC(=O)NCc2ccco2)c2c[nH]c3ccc([N+](=O)[O-])cc23)c1 (stereo not given)	i	32µM*	40µM*	-29%	?	?	3%	?
CN1C(=O)C2(CCN(C(=O)CCc3ccccc3)C2)c2ccccc21 (stereo not given)	i	-5%	?	1%	·	·	·	·
COc1ccc(C2=NOC3(CCN([S+](=O)([O-])c4cccc(C(F)(F)F)c4)C3)C2)cc1 (stereo not given)	i	?	?	16µM*	?	31µM*	4%	?
CC1(c2ccccc2)N(Cc2ccccc2C#N)C(=O)OC12CCN(Cc1ccccc1F)CC2 (stereo not given)	i	?	?	-16%	·	·	·	·
O=C(CNC(=O)c1ccc(-c2cnc3ccccc3c2)cc1)NCc1ccc(Cl)cc1	·	-17%	-12%	·	·	·	·	·
SMILES	FLuc inh	3T3 cytotox	HEK cytotox	NPR1 antag	NPR1 antag cnf	NPR2 antag	FLuc inh counter	GloSensor ctrl
O=[S+]([O-])(c1ccccc1)N1CC2(COCCN(Cc3ccc(Cl)cc3)C2)C1	i	?	?	-9%[70.6 µM]	·	·	·	·
COc1cccc(-c2noc(CC3CCN(C(=O)c4ccccc4)CC3)n2)c1	i	?	40µM*	7.9µM*	9.7µM*	11µM*	-6%	9.7µM*
Cc1ncsc1CN1CCC(Cc2ncc(C)n2CC2CC2)C1 (stereo not given)	i	3%	-3%	7%	·	·	·	·
O=C(c1cc2ccccc2[nH]1)N1CCC2(C1)NC(=O)N(Cc1ccc(F)cc1)C2=O (stereo not given)	i	?	?	22µM*	?	?	-23%	31µM*
Cc1ccc(C(=O)NC(C(=O)N2CCCCC2)C2CCN(S(=O)(=O)C(C)C)CC2)cc1 (stereo not given)	i	-7%	4%	6%	·	·	·	·
COc1ccc(C2Cn3nnc(C(=O)N4CCN(C(=O)c5ccc(C)s5)CC4)c3CO2)cc1 (stereo not given)	i	?	?	?	24µM*	24µM*	0%	24µM*
CCN(Cc1ccncc1)C(=O)CC(c1ccccc1)c1ccc2c(c1)OCO2 (stereo not given)	i	-23%	?	?	?	14µM*	5%	5%
Oc1ccccc1CNC1(Cc2cc(-c3ccccc3)on2)COC1	i	?	-21%[172 µM]	-4%[70.6 µM]	·	·	·	·
Cc1ccc(C(=O)N2CCC(Cc3nc(-c4ccccc4)no3)CC2)c(C)c1	i	?	50µM*	6.3µM*	3.9µM*	5.4µM*	1%	3.9µM*
CC(=O)Nc1ccccc1-c1c(C)nn2c1N(C(=O)c1ccc(Oc3ccccc3)cc1)CCC2	i	?	?	11µM*	19µM*	17µM*	1%	17µM*
COc1ccc(CNC(=O)c2ccc(Cn3ccn4nc5c(c4c3=O)CCCC5)cc2)cc1OC	i	?	22µM*	11µM*	27µM*	24µM*	0%	24µM*
CN(C)c1cccc(Oc2nnnn2[C@H]2CO[C@H]3[C@@H]2OC[C@@H]3NC(=O)c2ccccc2)c1	i	-29%	?	13µM*	?	?	-3%	?
